Screens (PubChem)
A549 viability: Nrf2 qHTS screen for inhibitors: counterscreen for cytotoxicity; A549 ARE-Fluc cells, CellTiter-Fluor viability, 18-24 h; Potency, µM (top dose mostly 46 µM), without a hit: top-dose activity change, negative = cytotoxicity, usual class: inhibitors; 390,000 tested, 0.16% active; further: potency means the concentration at half of the fitted maximal effect; on the % scale 0 is the no-effect control and ±100 the full control effect
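A549 ARE_Fluc cells in 5% FBS OPTI-MEM were exposed to compounds in concentration-response for 18-24 h at 37 deg C. Viability was read by CellTiter-Fluor fluorescence (Ex 405/Em 525) after 30 min, before the luciferase read.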
Nrf2 block: Nrf2 qHTS screen for inhibitors. 360,000 tested, 2.1% active. Potency, µM (top dose mostly 46 µM), without a hit: at the highest dose activity change, negative = inhibition, most hits filed as inhibitors. A549 ARE-Fluc reporter, luciferase luminescence, 18-24 h; further: potency means the concentration at half of the fitted maximal effect; on the % scale 0 is the no-effect control and ±100 the full control effect; nearly all actives have a fitted effect of over 60% in size
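Quantitative HTS in A549 cells stably bearing an antioxidant response element-firefly luciferase construct. Inhibition of Nrf2-driven transcription was scored by luminescence after 18-24 h of compound exposure at 37 °C.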
IL2 activator: qHTS of IL-2 Activators | IL-2 activation reporter assay, cell-based qHTS; stimulated with anti-CD3/CD4/CD28 beads; in transgenic mouse T cells | activation, % (series mostly up to about 46 µM) | 360,000 tested, 0.065% active | AID 652025, 2013; in the data active means activation above about 50%; inconclusive means mostly about 30% to 49%; further: 0% is about no effect
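First, unstimulated transgenic mouse T cells were exposed to compound for 60 min. Next, anti-CD3/anti-CD4-coated beads with anti-CD28 were added. Finally, after 18 h at 37 degrees C, EGFP and DsRed were imaged.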
Nrf2 activator: qHTS of Nrf2 Activators. AREc32 ARE-luciferase reporter (MCF7-derived line), luminescence, 24 h. Potency, µM (doses to about 46.1 µM), for inactives: at the top dose activation, most hits filed as activators. 410,000 tested, 0.31% active. AID 624171, 2012; further: potency means the concentration at half of the fitted maximal effect; % of control where 0% means no effect; nearly all actives have a fitted effect of over 65% in size
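ARE-driven firefly luciferase activity in AREc32 cells measured after a 24 hr compound exposure at 37 deg C, using Steady-Glo reagent and a 30 min room-temperature hold.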
Numbers without * were called inactive; u = inconclusive; x = no result shown; ! = not confirmed by another sample; [ ] = another dose, or the depositor's remark. Shown are actives, neighbours in structure and some others; about 2.3% of the full set was active somewhere. Unless noted, the call rests on the fitted dose curve; in most records, active means well fitted curve in the direction sought with a large enough effect; inconclusive means small, poorly fitted or top-dose-only effect, or another doubt; inactive means no such curve, though single readings can be large; an effect the other way counts as inactive or inconclusive.

SMILES	A549 viability	Nrf2 block	IL2 activator	Nrf2 activator
CCCCCCN1C=CC(=C2C(=O)c3ccccc3C2=O)C=C1	-1%	u	u	-1%
Cn1c(-c2c(N)n(CCCc3ccccc3)c3nc4ccccc4nc23)nc2ccccc21	u	x	1	2%
Cc1ccc(S(=O)(=O)Nc2cc(Cl)c3oc4c(c3c2)CCCC4)cc1	12%	-23%	x	-4%
O=C(Nc1cc(Cl)ccc1Cl)c1ccco1	7%	3%	2	13µM*
Cc1ccc(S(=O)(=O)Nc2ccc3nc(C)sc3c2)c(C)c1	-12%	u	1	0%
CCCN1CNc2c(c(=O)[nH]c(=S)n2CCc2cccc(Cl)c2)C1	14%	5%	x	x
O=c1[nH]c(C2CCN(S(=O)(=O)c3ccccc3C(F)(F)F)CC2)nc2c1nnn2Cc1cccc(F)c1	u	23µM*	1	2%
Cc1cc(O)c(NC(=O)c2ccco2)cc1C	4%	u	-1	13µM*
O=C(/C=C/c1ccc([N+](=O)[O-])cc1)Nc1cccc(S(=O)(=O)NC2=NCCCCC2)c1	-19%	18µM*	-6	4%
Cc1cccc(-n2ncc(C(=O)Nc3ccc4c(c3)OCO4)c2C2CCN(C(=O)OC(C)(C)C)CC2)c1	0%	6%	x	3%
CCCCN=c1scc(-c2ccc3c(c2)NC(=O)CO3)n1N=C1CCCC1	-18%	x	-2	4%
COc1ccc(NC(=O)c2cc3c(-c4ccc(OC)c(OC)c4)nn(C)c3s2)cc1OC	-29%	12µM*	-3	21%
Fc1ccc2[nH]c3c(NCc4ccccc4)ncnc3c2c1	-14%	18µM*	-6	6%
Cn1cnnc1Sc1ccc(/C=C/C(=O)c2ccc(O)cc2)cc1[N+](=O)[O-]	u	18µM*	-5	u
O=C1Nc2ccccc2Nc2ccc([N+](=O)[O-])cc21	-14%	10µM*	1	3%
O=C1CCCC2=C1C1(CCCOC1)N=C(Nc1nc3ccccc3o1)N2 (configuration not stated)	1%	u	x	x
Cc1cc2c(s1)c1cnn(Cc3cc(F)cc(F)c3)c(=O)c1n2C	-2%	15%	x	x
CC1(C)CC(=O)C2=C(C1)NC(Nc1nc3ccccc3o1)=NC2c1cccc(O)c1 (configuration not stated)	u	21µM*	x	x
Cc1nnc(N2CCCCC2)c2ccccc12	3%	-4%	0	-1%
Cc1nn(Cc2ccccc2)c(C)c1NC(=O)c1noc2c1CCc1ccccc1-2	-1%	u	-4	-1%
COc1ccccc1NC(=O)C(C)OC(=O)c1cc2ccccc2[nH]1 (configuration not stated)	0%	21µM*	-1	9%
O=C(c1ccc(F)cc1)c1ccc(-c2ccc(F)cc2)nc1	-2%	12%	-2	-1%
Cc1nc(N/N=C/c2ccc(O)cc2O)cc(N2CCOCC2)n1	2%	21µM*	-4	0%
COCC1CCCN(C(=O)c2cc(COc3ccc4ncccc4c3)on2)C1 (configuration not stated)	-18%	8.2µM*	0	0%
C=C[C@H]1CN2CCC1C[C@@H]2C(O)c1ccnc2ccc(OC)cc12 (some centres not stated)	-1%	9%	x	x
SMILES	A549 viability	Nrf2 block	IL2 activator	Nrf2 activator
COc1ccc(NC(=O)c2csc(Cc3ccc(Cl)cc3)n2)cc1	7%	9%	0	0%
COc1ccc2c(C=Nc3c(C)n(C)n(-c4ccccc4)c3=O)c(O)n(Cc3ccco3)c(=O)c2c1	-17%	-13%	65*!	0%
COc1ccc(-c2[nH]c(-c3ccc(OC)c(OC)c3)nc2SCC(=O)Nc2ccccc2)cc1	u	23µM*	x	4%
Cc1cccc(C)c1OCc1cc(C(=O)N2CCC(c3ccncc3)CC2)no1	-8%	3%	-4	3%
Cc1ccc(Cl)cc1N1CCN(C(=O)COc2ccc(S(=O)(=O)NC(C)C)cc2)CC1	-10%	21µM*	-3	0%
O=C(CSCC(=O)Nc1nc(-c2ccc3c(c2)OCO3)cs1)Nc1nccs1	2%	21µM*	-4	3%
O=C(CN1C(=O)/C(=C\c2ccccc2Cl)Sc2ccccc21)NCCCN1CCOCC1	u	21µM*	-3	u
CC(=O)Nc1ccc(-c2csc(NC(=O)CC(NC(C)=O)c3ccccc3)n2)cc1 (configuration not stated)	1%	0%	-3	0%
O=C1COc2ccc(C(=O)COC(=O)c3ccco3)cc2N1	1%	9%	-1	0%
CCc1ccc(-c2nn(CC(=O)NC3CCCCC3)c3c2cnc2ccc(OC)cc23)cc1	-1%	11%	x	1%
CN(CC(=O)Nc1ccc(F)c(F)c1F)C(=O)/C=C/c1ccco1	1%	-7%	-1	13µM*
Nc1ccc(-c2nc3ccc(N)cc3[nH]2)cc1	1%	21%	0	u
CN1CCc2c(sc(NC(=O)c3ccc([N+](=O)[O-])o3)c2C(N)=O)C1	21µM*	u	-1	-2%
COC(=O)C1=C(C(=O)OC)[C@@H]2N(C)c3ccccc3[C@@]23C[C@@H](C(=O)OC)N(C(=O)c2cc(C)oc2C)C3=N1	-29%	18µM*	0	-1%
COc1ccc(Cn2c(C(=O)O)c(CNCCc3ccccc3Cl)c3ccc(C)cc32)cc1	u	u	x	5%
O=c1c2[nH]c3ccsc3c2cnn1Cc1ccccc1F	9%	3%	x	x
Cn1cc(S(=O)(=O)N2CCCC2)cc1C(=O)Nc1ccc(F)cc1F	2%	12%	x	-1%
CCn1cc(C=C2C(=O)c3ccccc3C2=O)c2ccccc21	-1%	23%	108*	u
Cc1ccc(NC(=O)c2cccc(S(=O)(=O)N3CCN(c4ccccc4)CC3)c2)nc1	-11%	15µM*	-1	3%
CCOc1ccc(S(=O)(=O)Nc2cccc(Cl)c2)cc1	u	13µM*	-4	-1%
Cc1ccc2nc(COc3ccccc3NC(=O)c3ccc(F)cc3)cc(=O)n2c1	5%	x	x	0%
O=C(CN1C(=O)/C(=C\c2cccc(Cl)c2)Sc2ccccc21)NCCCN1CCOCC1	-2%	-1%	0	7%
COc1ccc(Cl)cc1NC(=S)NC(=O)c1ccco1	2%	17%	0	10µM*
CCSC1=C(C#N)C(c2cccs2)C(C(=O)OC)=C(C)N1 (configuration not stated)	u	23µM*	0	3%
CN(C)c1ccc(C=C2C=Cc3ccccc32)cc1	-20%	u	-4	3%
Cc1ccc(CN(Cc2ccco2)C(=S)NCC(=O)NCc2cccnc2)cc1	-10%	7.3µM*	0	1%
COc1ccc(-n2c(=O)[nH]c3cc(C(=O)NCCc4ccccc4)ccc3c2=O)cc1OC	-13%	13µM*!	-2	0%
CCCCC(=O)Oc1ccc2oc(-c3ccc(OC)cc3)cc(=O)c2c1	2%	11%	x	-1%
CNc1ccccc1C(C)(C)c1cc(-c2ccc(F)cc2)no1	-15%	8.2µM*	0	-1%[9.22 µM]
